Measurements reported in PubChem BioAssay AID1259415 (National Center for Advancing Translational Sciences (NCATS), 2018).
“And” between values parts separate entries of the source, which are not always exact repeats. Equal entries are not always repeated. Screen size: about 410,000 compounds; about 18,000 (4.4%) were called active. About 7% were inconclusive and are not listed. The sample holds actives, similar compounds and a random draw of the others, so the mix is not that of the screen. Unmarked numbers belong to inactive results. Cut-off read from the data, not from the text of the source: active = activity change below about -60%; inconclusive = no clear call, values can overlap the other calls; inactive = above about -39%.

assay: qHTS Assay for inhibitors of the human cytomegalovirus (HCMV); conditions: HFF cells, HCMV-luciferase reporter, 72 h; at 57.5 µM; active compounds read low
Outline: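 Compounds were evaluated in HFFs infected with an HCMV luciferase reporter virus (MOI 1 PFU/cell). Luciferase in lysates collected 72 h post infection served as the replication measure.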
% is set by controls: 0 for no effect and ±100 for the full control effect.

SMILES | activity change, negative = inhibition
Cc1cc2cc3n(c2nn1)N=C(Cl)CC3 | -74.2% (active)
CC1CCN(c2nc3ccc(C(=O)N4CCN(c5ccccc5)CC4)cc3s2)CC1 | 31.7%
CCC(=O)N1CCN(c2ccccc2NC(=O)COc2cccc(C)c2C)CC1 | -63.8% (active)
CCc1cc2c(-c3ccccc3)cc(=O)oc2c2c1OCN(Cc1ccc(C)cc1)C2 | 0.791%
COc1cc(C(=O)Nn2c(CC(C)C)nc3ccccc3c2=O)cc(OC)c1OC | 36.7%
CCOc1ccc(Br)cc1CSC(=N)N | -73.3% (active)
COc1ccc(CCNC(=O)c2ccc3c(c2)nc(C)n3-c2ccc(Br)cc2)cc1OC | -16.1%
Cc1ccc(NC(=O)Nc2sc3nc4n(c(=O)c3c2C)CCC(C)CC4)c(Cl)c1 (stereo not drawn) | -0.215%
COC(=O)c1ccc(COC(=O)CNC(=O)c2cccc(OC)c2)o1 | -25.9%
O=C(Oc1ccc(-c2nnco2)cc1)c1ccc(F)c(S(=O)(=O)N2CCOCC2)c1 | 34.8%
Cc1ccc(NC2=C(c3ccc(C(F)(F)F)cc3)C(=O)c3ccccc32)cc1F | -26.8%
COc1ccc(NC(=O)COC(=O)CNC(=O)C2CCCCC2)cc1 | 16%
Cc1cc(C)cc(NC(=O)Cn2c(=O)c3ccccc3n3nncc23)c1 | 2.01%
O=C1CCN(CCCc2ccccc2)CCN1CCO | -6.21%
Cc1cc(=O)n(C)c(=O)n1CCCNc1ccccc1 | -33.2%
COc1cc2c(cc1OC)C(C(=O)NCc1ccco1)C1c3ccccc3CCN1C2=O (stereo not drawn) | 3.83%
CCOC(=O)c1cc2c(n(-c3ccc(C)cc3)c1=O)CCCC2=O | -27.5%
CCOC(=O)c1ccc(NC(=O)CSc2nc3c([nH]c4ccccc43)c(=O)n2C)cc1 | -81.7% (active)
CCN1CCC(N(Cc2ccc(F)cc2)C(=O)Nc2cc(C)ccc2C)CC1 | -23.7%
CCCCOC(=O)CSc1ncnc2sc3c(c12)CCC(C)C3 (stereo not drawn) | -8.12%

SMILES | activity change, negative = inhibition
Cc1cc(Cl)ccc1NC(=O)Cc1ccc(NC(=O)N2CCCCc3ccccc32)cc1 | 25.1%
CCC(=O)c1ccc(OCC(=O)N2CCN(CC(=O)Nc3ccc(C)cc3)CC2)cc1 | 6.75%
COc1ccc(S(=O)(=O)Nc2cc3c(C(=O)OC(C)C)c(C)oc3c3ccccc23)cc1 | 4.89%
Cc1cc(O)c(C(c2ccccc2)N2CCN(c3ccccc3F)CC2)c(=O)n1Cc1ccco1 (stereo not drawn) | 11.6%
CC(C)(C)c1ccccc1NC(=O)CN1C(=O)NC2(CCCC2)C1=O | 19.2%
O=C(Cn1ncc2c3ccccc3n(Cc3ccccc3)c2c1=O)NCc1ccccn1 | -12.1% and -33.7%
COc1cccc(-c2nc(CS(=O)(=O)CC(=O)N3CCN(c4cc(C)ccc4C)CC3)c(C)o2)c1 | -75.7% (active)
O=C(NCCCO)C(=O)Nc1c2c(nn1-c1ccccc1)CSC2 | -2.71%
O=S(=O)(c1ccc(Br)cc1)c1nnn2c1nc(NC1CCCCCC1)c1sccc12 | -2.26%
NC(=O)C1CCN(C(=O)CC2C(=O)NCCN2Cc2cccc(Oc3ccccc3)c2)CC1 (stereo not drawn) | -38.9%
Cc1ccc(/C=N/NC(=O)COc2ccccc2-c2ccccc2)cc1 | -81.9% (active)
COc1ccccc1C1C2=C(COC2=O)Nc2cc3c(cc21)OCO3 (stereo not drawn) | -87.9% (active)
CC1=C(C(=O)N(C(C)C)C(C)C)CC(CC(=O)NCCCCc2ccccc2)C(=O)N1CCC1=CCCCC1 (stereo not drawn) | -112% (active)
COC(=O)c1ccc(NC(=O)c2ccccc2NS(=O)(=O)c2ccccc2)cc1 | -105% (active)
COc1ccc(Nc2ncc(C(=O)Nc3cc(C)ccc3OC)c3ccccc23)cc1 | -108% (active)
COc1ccc(S(=O)(=O)NCc2ccc(C(=O)N(C)Cc3ccco3)cc2)cc1 | -13.3%
O=C(CSc1ncc(-c2ccccc2)[nH]1)Nc1ccc(F)cc1F | -18.3%
Cc1cc2nc(NC(=O)c3ccc(S(=O)(=O)N4CCOCC4)cc3)sc2cc1C | 3.59%
COc1cc(NC(=O)COC(=O)c2cc(S(=O)(=O)N3CCOCC3)ccc2F)cc(OC)c1 | -68.7% (active)
O=C(COC(=O)c1ncc(Cl)c(Cl)c1Cl)NCc1ccccc1 | 11.2%

SMILES | activity change, negative = inhibition
CN(C(=O)CSc1nc2ccc(NC(=O)COc3ccccc3)cc2s1)c1ccccc1 | -30%
COc1ccc(/C=C/C(=O)Nc2ccc(C)cc2)cc1S(=O)(=O)N1CCOCC1 | -73.1% (active)
O=C(CNS(=O)(=O)c1cccs1)N1CCN(c2ccccc2Cl)CC1 | 68.5%
CCCCN(C(=O)C1=NN(c2cc(C)ccc2C)C(=O)CC1)c1c(N)n(CCC)c(=O)[nH]c1=O | 8.37%
Cc1ccc(OCCSc2nc3ccc(NC(=O)COc4ccc(C)cc4)cc3s2)cc1 | 7.69%
CC1CCN(C(=O)c2ccc3c(c2)NC(=O)CN3)CC1 | -12.7%
Cc1c(Br)c([N+](=O)[O-])nn1CC(=O)Nc1sc2c(c1C(=O)OC(C)C)CCC(C)C2 (stereo not drawn) | 9.26%
CC1=C(C(=O)OC(C)(C)C)C(c2ccc(Br)cc2)NC(=O)N1CCCC(=O)O (stereo not drawn) | -18.5%
COc1ccc(CC(=O)N2CC(=O)Nc3ccc(Br)cc3C2c2ccc(F)cc2)cc1OC (stereo not drawn) | -3.53%
CC(=O)c1cc(C#N)c(N2CC(C)OC(C)C2)nc1C (stereo not drawn) | -16.2%
Cc1[nH]c2ccccc2c1C(=O)C(C)Sc1nnc(C2CC2)o1 (stereo not drawn) | 0%
Cc1ccc(C)c(CN2C(=O)c3ccccc3S(=O)c3ccc(C(=O)N4CCOCC4)cc32)c1 (stereo not drawn) | 9.82%
CCC(C)NC(=O)c1nn(C)c(=O)c2ccccc12 (stereo not drawn) | 29.9%
CCOc1ccccc1NC(=O)NC1CCCCCCC1 | -14.2%
CCc1cc2c(cc3c(=O)n(CC(=O)NCc4cccc(Cl)c4)nc(CC)n32)s1 | 34.4%
CC(C)c1ccc(NC(=O)Cn2c3ncccc3c(=O)n2-c2ccccc2)cc1 | 8.47%
CCN(Cc1ccncc1)C(=S)Nc1ccccc1C | 2.81%
CN(O)C(=S)c1ccccc1 | -97.9% (active)
